ALOX12 inhib: 12-hLO (ALOX12) enzyme inhibition; P18054; Potency, µM (highest dose often 57.1 µM), hits mostly inhibitors; actives 0.12% (n = 150,000); purified 12-hLO, xylenol orange hydroperoxide absorbance; also: nearly all actives have a fitted effect of over 55% in size
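Purified human 12hLO (150 nM final) was preincubated with compounds for 15 min at room temperature in 25 mM Hepes pH 7.0, 0.01% Triton X-100, then reacted with 40 uM arachidonic acid for 30 min. Hydroperoxide was detected with ferrous iron/xylenol orange.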
ALDH1A1 inh: inhibitors of human aldehyde dehydrogenase 1A1; Purified ALDH1A1, NADH fluorescence, propionaldehyde substrate; Potency, µM (series often up to 75.3 µM), hits mostly inhibitors; actives 7.3% (n = 220,000); active = well fitted inhibition curve with a large enough effect, not every such curve was filed as active; inconclusive = small, poorly fitted or top-dose-only effect, or another doubt; inactive = no such curve, though single readings can be large or run the other way
Target sequence (P00352 whole entry, looked up): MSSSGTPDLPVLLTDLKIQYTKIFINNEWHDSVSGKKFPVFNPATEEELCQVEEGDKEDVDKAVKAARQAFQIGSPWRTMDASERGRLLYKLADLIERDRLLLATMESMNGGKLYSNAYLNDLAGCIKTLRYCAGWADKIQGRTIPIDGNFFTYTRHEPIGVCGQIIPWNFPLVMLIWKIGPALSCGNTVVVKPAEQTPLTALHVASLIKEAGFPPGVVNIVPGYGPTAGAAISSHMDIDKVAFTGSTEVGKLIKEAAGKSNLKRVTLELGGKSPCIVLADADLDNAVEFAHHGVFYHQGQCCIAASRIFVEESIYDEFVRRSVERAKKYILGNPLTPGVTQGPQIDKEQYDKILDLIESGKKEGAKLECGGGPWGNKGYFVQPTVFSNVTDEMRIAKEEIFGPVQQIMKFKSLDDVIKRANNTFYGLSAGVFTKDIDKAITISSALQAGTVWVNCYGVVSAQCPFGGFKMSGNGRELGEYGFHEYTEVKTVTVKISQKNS
PNC inhibitor: perinucleolar compartment assembly inhibition; PC3M PTB-GFP, PNC prevalence imaging, 16 h; stronger effect = lower value; activity change (PNC), negative = inhibition, % at 10 µM; actives 3.1% (n = 140,000);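 active = readout at or below -70, meaning at least 70% loss of cells showing the perinucleolar compartment, a nuclear body marking cancer cells; inconclusive = readout between -30 and a set limit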
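PC3M cells stably expressing PTB-GFP, 750–1000 cells/well, treated 16 h at 37 °C with compound (23 nl of library stock), in duplicate. After paraformaldehyde fixation and Hoechst stain, imaged at 20x; PNC prevalence scored by image analysis.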
HPGD inh: HPGD (human) dehydrogenase inhibition | actives 4.3% (n = 150,000) | P15428 | purified HPGD, NADH fluorescence kinetic, PGE2 substrate | Potency, µM, actives largely listed as inhibitors; active = well fitted inhibition curve with a large enough effect, not every such curve was filed as active; inconclusive = small, poorly fitted or top-dose-only effect, or another doubt; inactive = no such curve, though single readings can be large or run the other way
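20 nM HPGD preincubated 15 min at room temperature with compound in 50 mM Tris-HCl pH 8, 0.01% Tween 20. Started with 1 mM NAD+ and 30 uM prostaglandin E2; NADH fluorescence (360/450 nm) read 5 times over 30-s intervals, last minus first.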
IMPase inh: IMPase inhibition in cells. inhibition (IP1 accumulation), % at 46.1 µM. CHO-M1 cells, IP1 accumulation, HTRF TR-FRET ratio. 120,000 tested, under 10 active; active = well fitted curve in the direction sought with a large enough effect in the signal ratio, not every such curve was filed as active; inconclusive = small, poorly fitted or top-dose-only effect, or a change in a side signal; inactive = no such curve, though single readings can be large or run the other way; the % refers to the signal ratio;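 also: cells stimulated with carbachol in lithium chloride buffer; higher means more IMPase inhibition seen as more IP1 and lower FRET ratio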
Target sequence (P97697 whole entry, looked up): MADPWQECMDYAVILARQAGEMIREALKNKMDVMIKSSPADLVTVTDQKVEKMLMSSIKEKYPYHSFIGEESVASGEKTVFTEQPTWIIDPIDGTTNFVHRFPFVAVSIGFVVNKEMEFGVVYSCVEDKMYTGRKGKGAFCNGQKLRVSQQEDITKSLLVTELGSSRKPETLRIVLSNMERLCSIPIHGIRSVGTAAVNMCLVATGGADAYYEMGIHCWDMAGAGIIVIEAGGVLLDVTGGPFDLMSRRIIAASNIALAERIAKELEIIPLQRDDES
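Measured: the HTRF emission ratio (665/620 nm) plus the 620 nm donor channel, each fitted to the Hill equation to give AC50. Cells were CHO-M1 given compounds up to 46 uM and a 30 min carbachol stimulation at 37C.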
IMPase Li cell: cell-permeable IMPase inhibitors with lithium potentiation | CHO-M1 cells, IP1 TR-FRET (IP-One), carbachol + lithium | actives 0.35% (n = 210,000) | Potency, µM (top dose mostly 59.4 µM), most hits filed as inhibitors;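 also: IP1 builds up when IMPase is blocked and the TR-FRET signal falls; nearly all actives have a fitted effect of over 50% in size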
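Steps: plate 2000 CHO-M1 cells per well and culture 16–30 h; add compound and lithium; incubate 30 min, 37C; add d2-IP1 tracer and Eu cryptate anti-IP1 antibody in lysis buffer; read after 10 min at room temperature.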
A number is an active result; n = inactive; u = inconclusive; x = no result given; [ ] = another dose, or the depositor's remark. Hits are enriched below; roughly 11% of the tested compounds scored in any of these assays. Unless noted, calls follow the shape of the dose curve; as a rule, active = well fitted curve in the direction sought with a large enough effect; inconclusive = small, poorly fitted or top-dose-only effect, or another doubt; inactive = no such curve, though single readings can be large; an effect the other way counts as inactive or inconclusive.

SMILES	ALOX12 inhib	ALDH1A1 inh	PNC inhibitor	HPGD inh	IMPase inh	IMPase Li cell
O=C1NC(=S)N/C1=C/c1cccc([N+](=O)[O-])c1O	n	22µM	n	n	n	n
O=C(CCn1c(=O)sc2ccccc21)NCc1ccc2c(c1)OCO2	n	u	-119	n	n	n
O=C(c1cnccn1)N1CCC2(CC1)CCN(C(c1ccccc1)c1ccccc1)CC2	n	n	x	n	x	n
CC(=O)N1CCCc2cc(S(=O)(=O)N(C)Cc3ccccc3)ccc21	n	u	n	32µM	n	n
COc1ccc(-n2nc(C(=O)O)nc2-c2ccccc2)cc1	n	n	n	n	n	n
Oc1[nH]c2c(Cl)cc(Cl)cc2c1N=NC(=S)NCC1CCCO1 (configuration not stated)	n	0.45µM	n	n	n	n
CCc1ccc(C(=O)NCc2cccs2)s1	n	n	u	18µM	n	n
COc1ccc(/C=N/NC(=S)NC2CCS(=O)(=O)C2)cc1OC (configuration not stated)	n	n	-100	u	n	n
C[C@@]1(O)CCOC(=O)C1	n	n	x	n	n	n
Cc1cccc(NC(=O)c2c(NC(=O)c3ccco3)sc3c2CCC(C(C)(C)C)C3)c1 (configuration not stated)	x	x	x	x	n	x
CC(C)Oc1ccc(/C(O)=C2/C(=O)C(=O)N(CCN3CCOCC3)C2c2ccccc2)cc1 (configuration not stated)	n	22µM	n	n	u	5µM
COc1cc(N=c2ssnc2Cl)cc(OC)c1OC	u	2.82µM	u	2.24µM	n	n
CS(=O)(=O)Nc1cccc(-c2nc(NCc3ccccc3)c3ccccc3n2)c1	x	25.1µM	x	x	x	n
O=C(NC(=S)Nn1cnnc1)c1cccc(Br)c1	n	7.94µM	n	22.4µM	x	n
NC(=O)CSCc1nc2ccccc2s1	n	7.94µM	u	u	n	n
CN1CCN(c2ncnc3ccc(-c4ccccc4C(F)(F)F)cc23)CC1	x	u	x	x	x	n
Cc1cc(-c2onc(C)c2C(=O)O)no1	x	n	x	x	x	x
O=C(O)Cc1cc2ccccc2nc1C(=O)O	n	u	x	n	n	n
[O-]/C(=C(\C(=S)Nc1ccccc1F)[n+]1ccccc1)c1ccc(-c2ccccc2)cc1	x	17.8µM	x	x	x	n
COc1ccc(C2=NO[C@@H]3C(=O)N(c4ccc(C)cc4C)C(=O)[C@H]23)cc1OC	n	22µM	n	n	n	n
COc1ccc(-c2nc3ccccc3n2Cc2ccccc2)cc1	n	u	u	u	u	n
COC(=O)c1ccc(C(/C=C/[C@@H](C)C(=O)N[C@H](C)CO)NC(=O)OCc2ccccc2)cc1 (some centres not stated)	n	n	x	n	x	n
CCOC(=O)C1=C(C)C(c2ccccc2OC)NC(=S)N1 (configuration not stated)	n	3.5µM	u	n	n	n
O=C1C(O)=C(O)C(=O)C(O)=C1O	u	u	x	n	n	n
N[C@@](C(=O)O)(c1ccc(P(=O)(O)O)cc1)C1CC1	n	n	x	n	n	n
SMILES	ALOX12 inhib	ALDH1A1 inh	PNC inhibitor	HPGD inh	IMPase inh	IMPase Li cell
CC1=CC(=O)C2=C(C)CCC3C(C)C(=O)OC3C12 (configuration not stated)	n	u	x	n	n	n
Cc1ccc(S(=O)(=O)CCc2nnc(NC(=O)CCl)s2)cc1C	x	1µM	x	x	x	n
CC(C)(C)OC(=O)NCCc1nnc(S(=O)(=O)Cc2ccc(Cl)cc2Cl)o1	n	2.8µM	n	2.5µM	n	n
CN1CC=C2C(C#N)=C(N)C(C#N)(C#N)C(CCc3ccccc3)C2C1 (configuration not stated)	n	u	n	u	n	n
Cc1ccsc1/C=N/n1c(-c2ccccc2)n[nH]c1=S	n	u	n	13µM	x	n
Cn1c(-c2cccc([N+](=O)[O-])c2)cnc1NCc1ccc(C#N)cc1	x	u	x	x	x	n
N#C/C(=C/c1ccc(N2CCCC2)c([N+](=O)[O-])c1)c1nc2ccccc2[nH]1	n	u	n	n	n	n
FC(F)(F)c1ccccc1-c1nc(NC2CC2)c2ccccc2n1	x	n	x	x	x	n
C=CCC(C)(O)c1ccc(OC)cc1 (configuration not stated)	x	n	x	n	x	n
CCCn1c(C(C)NC(C)=O)nc2ccccc21 (configuration not stated)	n	n	u	n	n	n
Cc1cc(C(F)(F)F)c(C#N)c(SCC(=O)Nc2nc3ccccc3s2)n1	n	n	n	n	n	n
CCn1c(=O)cc(OCC(=O)NCc2cccs2)c2ccccc21	x	n	x	x	x	n
CCCCCCCCCc1nc2sc3c(c2c(=O)n1NC(=O)c1ccccc1[N+](=O)[O-])CC(C)(C)OC3	n	1.4µM	n	n	x	n
c1ccc2cc(-c3cc(-c4cc(-c5ccc6ccccc6c5)on4)no3)ccc2c1	n[11.4 µM]	n[13.5 µM]	x	n	x	n
Cc1cc(C)c2cc(CN(CCO)Cc3nnnn3Cc3ccccc3)c(=O)[nH]c2c1	n	5µM	n	n	n	n
O=S(=O)(Nc1ccc(-n2cccc2)cc1)c1ccc(F)cc1	x	10µM	x	x	x	n
FC(F)(F)c1cccc(-c2nn[nH]n2)c1	x	n	x	x	x	n
COc1cc(/C=C/C(=O)c2ccc(C)c([N+](=O)[O-])c2)cc(OC)c1O	n	n	n	n	n	n
c1ccc(-c2cnc(-c3ccccc3)nc2)cc1	n	n	n	n	n	n
C=C(C)C(O)/C=C/CCCCCCC (configuration not stated)	x	n[13.5 µM]	x	x	x	x
Cc1ccc(-n2c(Cc3ccccc3)n[nH]c2=S)c(C)c1	x	n	x	x	x	n
S=C(c1ccc(-c2cccc(Cl)c2)o1)N1CCCCC1	x	14µM	x	x	x	n
COc1ccc(N(C2=NCCCS2)S(=O)(=O)c2ccc(C(C)(C)C)cc2)cc1	x	0.79µM	x	x	x	n
COC(=O)[C@@H]1CC[C@H](C)[C@@H](c2ccc(C)cc2)N1C(=O)c1ccc(/C=N\O[C@@H](C)CN2CCCc3nc(C)c(C)cc32)cc1	x	n[13.5 µM]	x	x	x	x
CCCCC/C=C\C/C=C\C/C=C\CCCCCCC(=O)O	n	n	x	n	x	n
O=C(CCCSc1nc(-c2ccco2)cc(C(F)(F)F)n1)NCc1cccs1	n	u	u	18µM	n	n

From PubChem
